From PubChem BioAssay AID1159580 (chemical genetic matrix, 2015)
Where “and” joins values, the source holds several entries; their conditions need not be identical. Equal values may be shown once. About 2,000 (36%) of roughly 5,500 compounds were called active. Inconclusive results (about 18%) are left out. Cut-off read from the data, not from the text of the source: active = normalized growth mostly below about 0.91 (no sharp cut-off); inconclusive = no clear call, values can overlap the other calls; inactive = mostly above about 0.92. This is one part of the list.

Experiment: chemical genetic growth profiling, strain panel (AID 1159580);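 note: tested at 20 µM; growth read once vehicle control cultures reached saturation at 30 °C; 1 = growth at the plate median or of vehicle wells; lower values mean less growth of the strain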
Details: S. cerevisiae deletion strains, growth OD

Measured: normalized growth

CC1=C2C(O)C(=O)OC3CC4C(C)(C)C(=O)C=C[C@]4(C)C(CC1)[C@]23C (stereo partly specified)
inactive: locus YAL021C, strain ccr4, active compounds read low 1.01 | locus YAL026C, strain drs2, active compounds read low 1.02 | locus YAL030W, strain snc1, active compounds read low 1.01 | locus YBL061C, strain skt5, active compounds read low 1.01 | locus YBR009C, strain hhf1, active compounds read low 1 | locus YBR021W, strain FUR4, active compounds read low 0.994 | locus YBR023C, strain chs3, active compounds read low 1.02 | locus YBR171W, strain sec66, active compounds read low 1.01 | locus YBR229C, strain ROT2, active compounds read low 1.02 | locus YBR231C, strain swc5, active compounds read low 1 | locus YBR279W, strain paf1, active compounds read low 1 | locus YCL011C, strain gbp2, active compounds read low 1.01 | locus YCL016C, strain dcc1, active compounds read low 1.01 | locus YCL029C, strain bik1, active compounds read low 1 | locus YCL061C, strain MRC1, active compounds read low 1 | locus YCL069W, strain vba3, active compounds read low 1 | locus YCR088W, strain abp1, active compounds read low 1.01 | locus YDL005C, strain med2, active compounds read low 1.02 | locus YDL035C, strain GPR1, active compounds read low 1.03 | locus YDL040C, strain nat1, active compounds read low 1.01 | locus YDL074C, strain BRE1, active compounds read low 1.07 | locus YDL101C, strain DUN1, active compounds read low 1.04 | locus YDL134C, strain PPH21, active compounds read low 1.04 | locus YDL185W, strain tfp1, active compounds read low 1.02 | locus YDL192W, strain arf1, active compounds read low 1.02 | locus YDR001C, strain nth1, active compounds read low 1 | locus YDR069C, strain doa4, active compounds read low 1.02 | locus YDR101C, strain arx1, active compounds read low 0.99 | locus YDR137W, strain rgp1, active compounds read low 1.12 | locus YDR159W, strain sac3, active compounds read low 1.03 | locus YDR162C, strain NBP2, active compounds read low 1.04 | locus YDR195W, strain ref2 0.986 | locus YDR297W, strain sur2, active compounds read low 1.02 | locus YDR318W, strain mcm21, active compounds read low 1.02 | locus YDR334W, strain swr1, active compounds read low 1 | locus YDR335W, strain msn5, active compounds read low 1 | locus YDR388W, active compounds read low 1.02 | locus YDR392W, strain spt3, active compounds read low 1.03 | locus YDR502C, strain sam2, active compounds read low 1.04 | locus YEL003W, strain gim4, active compounds read low 1 | locus YEL037C, strain rad23, active compounds read low 1 | locus YEL061C, strain CIN8 (second series), active compounds read low 1.01 | locus YER015W, strain faa2, active compounds read low 1.01 | locus YER016W, strain bim1, active compounds read low 1.02 | locus YER110C, active compounds read low 1.02 | locus YER111C, strain swi4, active compounds read low 1.02 | locus YER155C, strain BEM2 (second series), active compounds read low 1.01 | locus YER155C, strain BEM2, active compounds read low 1 | locus YER167W, strain BCK2, active compounds read low 1 | locus YFR010W, strain ubp6, active compounds read low 1.01 | locus YGL078C, strain dbp3, active compounds read low 1.05 | locus YGL086W, strain mad1, active compounds read low 1.01 | locus YGL167C, strain pmr1, active compounds read low 1.02 | locus YGL173C, strain kem1, active compounds read low 1.03 | locus YGL227W, strain vid30, active compounds read low 1.01 | locus YGL240W, strain doc1, active compounds read low 1 | locus YGL248W, strain PDE1, active compounds read low 1.02 | locus YGL253W, strain hxk2, active compounds read low 1.02 | locus YGR078C, strain PAC10, active compounds read low 1.05 | locus YGR135W, strain pre9, active compounds read low 1.07 | locus YGR252W, strain gcn5, active compounds read low 1.13 | locus YHR013C, strain ard1, active compounds read low 1.04 | locus YHR027C, strain rpn1, active compounds read low 1.02 | locus YHR030C, strain SLT2, active compounds read low 1.01 and 1.04 | locus YHR079C, strain IRE1 (second series), active compounds read low 1.01 | locus YHR079C, strain IRE1, active compounds read low 1.02 | locus YHR094C, strain hxt1, active compounds read low 1.01 | locus YHR129C, strain ARP1, active compounds read low 1.02 | locus YHR142W, strain chs7, active compounds read low 1.01 | locus YHR200W, strain rpn10, active compounds read low 1.02 | locus YIL066C, strain RNR3, active compounds read low 1.02 | locus YIL073C, strain SPO22, active compounds read low 1.06 | locus YIL125W, strain kgd1, active compounds read low 0.995 | locus YIR030C, strain dcg1, active compounds read low 1.02 | locus YJL092W, strain hpr5, active compounds read low 1 | locus YJL095W, strain BCK1 (second series), active compounds read low 1.01 | locus YJL095W, strain BCK1, active compounds read low 1.07 and 1.03 | locus YJL115W, strain asf1, active compounds read low 1.01 | locus YJL129C, strain trk1, active compounds read low 1.03 | locus YJL134W, strain LCB3, active compounds read low 1.01 | locus YJL154C, strain vps35, active compounds read low 1.02 | locus YJL164C, strain tpk1, active compounds read low 1.01 | locus YJL166W, strain qcr8, active compounds read low 1.01 | locus YJL168C, strain set2, active compounds read low 1.02 | locus YJL187C, strain SWE1 (second series), active compounds read low 1.05 | locus YJL187C, strain SWE1, active compounds read low 1.01
